Source: PubChem BioAssay (NCI)
The panel holds about 83,000 compounds, 20% with a hit somewhere; the sample as a whole holds those more often.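 Single-concentration screen, 48 h exposure, 96-well plates. Endpoint: percent growth. Below 10 = active.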 Values without a mark were called inactive. The source made the active and inactive calls.

Tests used:
Experiment in all cases: NCI-60 one-dose screen, 48 h (100 = growth as untreated, 0 = no growth, -100 = all killed)
Conditions in all cases: 10 µM unless noted
[1] = tested on: RPMI-8226 leukemia
[2] = tested on: OVCAR-8 ovarian
[3] = tested on: OVCAR-5 ovarian
[4] = tested on: OVCAR-4 ovarian
[5] = tested on: SK-OV-3 ovarian
[6] = tested on: IGROV1 ovarian
[7] = tested on: OVCAR-3 ovarian
[8] = tested on: HS 578T breast
[9] = tested on: NCI/ADR-RES ovarian
[10] = tested on: SR leukemia

N#Cc1c(NC(=O)c2cccc(C(F)(F)F)c2)sc2c1CCC(=O)C2
growth [1]: -9.7% (active) | growth [2]: 10.4% | growth [3]: 12.9% | growth [4]: -80.7% (active) | growth [5]: 3.53% (active) | growth [6]: -50.7% (active) | growth [7]: -46.8% (active) | growth [8]: 1.32% (active) | growth [9]: 7.01% (active)

CN(CCCCCCCCNc1ccnc2ccccc12)Cc1ccc(-c2ccc(-c3ccc(C#N)cc3)s2)cc1
growth [1]: -44.4% (active) | growth [2]: -52.5% (active) | growth [3]: -40.6% (active) | growth [4]: -57.9% (active) | growth [5]: -72.6% (active) | growth [6]: -86.4% (active) | growth [7]: -79.1% (active) | growth [8]: -36.6% (active) | growth [9]: -68.3% (active)

CS(=O)(=O)c1ccc(-c2nc3cc(Cl)ccc3n2CC(=O)N/N=C/c2ccc(Cl)cc2)cc1
growth [1]: -17.2% (active) | growth [2]: 43.6% | growth [3]: 77.4% | growth [4]: 60.1% | growth [5]: 65.8% | growth [6]: 55.6% | growth [7]: 46.5% | growth [8]: 19.2% | growth [9]: 92.8%

C=C(C)[C@@H]1CC[C@]2(C(=O)NCC(=O)O)CC[C@]3(C)[C@H](CC[C@@H]4[C@@]5(C)Cc6c([nH]c7ccccc67)C(C)(C)[C@@H]5CC[C@]43C)[C@@H]12
growth [1]: 79.8% | growth [2]: 78.4% | growth [3]: 107% | growth [4]: 75.9% | growth [5]: 75.1% | growth [6]: 83.3% | growth [7]: 90.5% | growth [8]: 56.9% | growth [9]: 95.4%

C[C@H]1[C@H](C)CC[C@]2(C(=O)N3CCN(C)CC3)CC[C@]3(C)C(=CC[C@@H]4[C@@]5(C)C/C(=C/c6cccnc6)C(=O)C(C)(C)[C@@H]5CC[C@]43C)[C@H]12
growth [1]: -59.3% (active) | growth [2]: -76.2% (active) | growth [3]: -77.8% (active) | growth [4]: -24.9% (active) | growth [5]: -89.5% (active) | growth [6]: -69.2% (active) | growth [7]: -93.2% (active) | growth [8]: -30.7% (active) | growth [9]: -75.1% (active)

CC[C@@H](C[C@H](CCO)c1ccccc1)c1cc2ccccc2o1
growth [1]: 90.8% | growth [2]: 91% | growth [3]: 96.7% | growth [4]: 85.3% | growth [5]: 93.9% | growth [6]: 97.8% | growth [7]: 95.7% | growth [8]: 93% | growth [9]: 93.1%

CCCCCCCCc1cc[n+](CC(=O)c2ccc(Br)cc2)cc1
growth [1]: -9.98% (active) | growth [2]: -65.8% (active) | growth [3]: 51.9% | growth [4]: 18.8% | growth [5]: 22% | growth [6]: 1.68% (active) | growth [7]: -44.1% (active) | growth [8]: -29.2% (active) | growth [9]: 93.3%

COC(=O)/C(=C\c1ccc(OC)cc1)C(=O)N1c2ccccc2Sc2ccccc21
growth [1]: 54.4% | growth [2]: 64.4% | growth [3]: 75.1% | growth [4]: 89.3% | growth [5]: 91.7% | growth [6]: 43.6% | growth [7]: 24.5% | growth [8]: 56.1% | growth [9]: 16.4%

Nc1c(C(=O)Nc2ccccc2)sc2nc3c(cc12)CCCCCC3
growth [10]: 12.6% | growth [2]: 16.4% | growth [5]: -4.37% (active) | growth [6]: 15.3% | growth [7]: -34.8% (active) | growth [8]: 22.8% | growth [9]: 1.41% (active)

CC(C)n1nc(C#Cc2cccc3cc(-c4cccc(C(F)(F)F)c4)ncc23)c2c(N)ncnc21
growth [1]: 57.1% | growth [2]: 41.1% | growth [3]: 86.1% | growth [4]: 78.8% | growth [5]: 91% | growth [6]: 72% | growth [7]: 91.2% | growth [8]: 65.2% | growth [9]: 82%

O=C1C(Cl)C(c2ccccc2Cl)N1n1cnnc1 (centres undefined)
growth [1]: 102% | growth [2]: 96.2% | growth [3]: 91.4% | growth [4]: 97.5% | growth [5]: 77.3% | growth [6]: 91.5% | growth [7]: 102% | growth [8]: 87.6% | growth [9]: 106%

CCN(CC)N=Nc1nn(C(=O)Nc2ccc(Cc3ccccc3)cc2)c2ccc(Cl)cc12
growth [1]: 57.1% | growth [2]: 69.3% | growth [3]: 87.7% | growth [4]: 75.7% | growth [5]: 92.2% | growth [6]: 88% | growth [7]: 87.6% | growth [8]: 91.5% | growth [9]: 82.1%

CN(C)c1ccc(/C=N/NC(=O)COc2cc(=O)n(C)c3ccccc23)cc1
growth [1]: 107% | growth [2]: 103% | growth [3]: 94.2% | growth [4]: 113% | growth [5]: 112% | growth [6]: 87% | growth [7]: 112% | growth [8]: 120% | growth [9]: 108%

CN1CCN(C(=O)[C@]23CCC(C)(C)C[C@@H]2C2=CC[C@@H]4[C@@]5(C)Cc6c([nH]c7ccccc67)C(C)(C)[C@@H]5CC[C@@]4(C)[C@]2(C)CC3)CC1
growth [1]: 71.6% | growth [2]: 79.6% | growth [3]: 79.8% | growth [4]: 72% | growth [5]: 76.8% | growth [6]: 84.4% | growth [7]: 78.3% | growth [8]: 73.2% | growth [9]: 89.9%
